Structures are written as SMILES.

This experiment can be described thus: modulators of S6 phosphorylation in cells, primary screen, cell-based, A549, cytoblot, luminescence, serum-stimulated (AID 1158).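 Note: serum-stimulated A549 lung adenocarcinoma cells; signal is phosphorylated S6 detected by cytoblot immunostaining with HRP secondary.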 The settings on record: A549 phospho-S6 cytoblot, 5 h, higher = more signal.
In turn, `C=C(C(=O)CC[C@H](OC(=O)c1cccnc1)c1ccccc1OCCO)C(C)C` registered a z-score of 0.142.

`C=CC[C@@]1(C(=O)NCCN2CCOCC2)N=C(c2ccc(OCCCO)cc2)O[C@@H]1c1ccccc1CN=[N+]=[N-]` registered a z-score of 1.15.

`C=CCOC(=O)[C@H]1[C@@H]2C(=O)O[C@@H](c3ccccc3)[C@@H](c3ccccc3)N2[C@@H](c2ccc(OCCOC(=O)[C@@H]3C[C@@H]4C(=O)NCC(=O)N4[C@@H]3c3ccc(O)cc3)cc2)[C@]12C(=O)Nc1ccc(I)cc12` came in with a z-score of 0.361.

With `CCOC(=O)C[C@H]1[C@H](OC(=O)c2ccc(C(=O)c3ccccc3)cc2)[C@@H](NC(=O)c2ccc3ccccc3n2)c2cc(OCCCO)ccc2N1C(=O)c1ccc2ccccc2n1`, the z-score amounted to 0.495.

Turning to `C=CCC(OC(C)=O)[C@@H]1[C@@H](N(Cc2ccc(-c3cccc(C(F)(F)F)c3)o2)C(=O)Cc2ccc(OC)cc2)c2cc(OCCCO)ccc2N1C(=O)Cc1ccc(OC)cc1` (some centres undefined), the z-score was found to be 1.37.

For `C=CCC(OC(C)=O)[C@@H]1[C@@H](N(Cc2ccc(-c3ccccc3)cc2)C(=O)c2ccc(C)cc2)c2cc(OCCCO)ccc2N1C(=O)Cc1ccc(OC)cc1` (some centres undefined), the z-score was 1.52.

For `C=C(COC)C(=O)CC[C@@H](OC(=O)c1ccccc1-c1ccccc1C(=O)O)c1ccc(CO)o1`, the z-score was -1.

As to `CN(C)CCCC[C@@H]1NC(=O)[C@@H]2C[C@H](C(=O)NCCCCCN)[C@H](c3ccc(O)cc3)N2C1=O`, the z-score is -0.431.

In the case of `CN(C)CCCN1C(=O)[C@@]2(c3ccc([N+](=O)[O-])cc3)CC(=O)N(C3CCCCC3)[C@@H]2c2ccc(CO)cc21`, the z-score stood at 0.759.

For the origin of these results see PubChem BioAssay.
